Source: paper PMC7862700, “An all-to-all approach to the identification of sequence-specific readers for epigenetic DNA modifications on cytosine”

Tests used:
Assay in all cases: DAPPL (digital affinity profiling via proximity ligation, sequencing); 10 mM Tris-HCl pH 7.5, 50 mM NaCl, 1 mM DTT, 4% glycerol, room temperature, 30 min; GST-TFs on glutathione beads, 16-mer random dsDNA library, 0.1% formaldehyde crosslink after washing; high values mean tight binding
Conditions in all cases: protein: recombinant; tags: N-terminal GST; dsDNA, one strand shown
[1] = target: T1, ELK1 (Homo sapiens, UniProt P19419 1-428)
T1 sequence: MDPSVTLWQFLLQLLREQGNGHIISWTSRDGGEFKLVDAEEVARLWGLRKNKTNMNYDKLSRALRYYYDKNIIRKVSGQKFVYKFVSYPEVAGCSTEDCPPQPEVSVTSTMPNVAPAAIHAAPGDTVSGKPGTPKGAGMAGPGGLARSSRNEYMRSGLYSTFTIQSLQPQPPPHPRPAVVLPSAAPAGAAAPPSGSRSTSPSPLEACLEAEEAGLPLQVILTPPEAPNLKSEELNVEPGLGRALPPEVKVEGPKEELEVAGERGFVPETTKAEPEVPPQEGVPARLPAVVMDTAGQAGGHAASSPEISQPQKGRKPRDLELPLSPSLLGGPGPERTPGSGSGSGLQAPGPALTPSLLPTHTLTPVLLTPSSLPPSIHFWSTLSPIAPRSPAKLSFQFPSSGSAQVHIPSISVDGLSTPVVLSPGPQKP
Procedure, shortened: (§1)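 Sequencing on an Illumina NextSeq500 followed washing, crosslinking with 0.1% formaldehyde, proximity ligation (BsaI/T4 ligase, 1 h, 37 °C) and PCR amplification of pools that had been incubated for 30 min at room temperature with 200 nmole of a random double-stranded 16-mer DNA library in Tris/NaCl/DTT/glycerol buffer. Each pool held DNA-barcoded human transcription factors, expressed in yeast as GST fusions and captured on glutathione beads, plus a tag-only sample. Binding signal is a hexamer's read frequency for a factor divided by its frequency in the tag-only sample.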

[2] = target: ELF1 (Homo sapiens, UniProt P32519 1-619)
Procedure, shortened: as §1

[3] = target: ETV5 (Homo sapiens, UniProt P41161 1-510)
Procedure, shortened: as §1

[4] = target: T2, ELK4 (Homo sapiens, UniProt P28324-2 1-405)
T2 sequence: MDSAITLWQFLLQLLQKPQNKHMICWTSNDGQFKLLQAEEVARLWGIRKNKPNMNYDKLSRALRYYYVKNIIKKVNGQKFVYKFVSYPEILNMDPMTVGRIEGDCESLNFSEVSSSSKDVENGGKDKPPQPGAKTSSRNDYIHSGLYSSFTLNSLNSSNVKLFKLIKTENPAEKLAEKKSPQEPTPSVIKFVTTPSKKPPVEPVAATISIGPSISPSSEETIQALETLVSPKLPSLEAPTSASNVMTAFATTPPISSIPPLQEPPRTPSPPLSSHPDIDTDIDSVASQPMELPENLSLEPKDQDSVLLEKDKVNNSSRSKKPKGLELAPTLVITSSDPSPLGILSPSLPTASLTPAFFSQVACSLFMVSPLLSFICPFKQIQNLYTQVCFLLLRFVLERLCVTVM
Procedure, shortened: as §1

[5] = target: T3, ETV2 (Homo sapiens, UniProt O00321 1-342)
T3 sequence: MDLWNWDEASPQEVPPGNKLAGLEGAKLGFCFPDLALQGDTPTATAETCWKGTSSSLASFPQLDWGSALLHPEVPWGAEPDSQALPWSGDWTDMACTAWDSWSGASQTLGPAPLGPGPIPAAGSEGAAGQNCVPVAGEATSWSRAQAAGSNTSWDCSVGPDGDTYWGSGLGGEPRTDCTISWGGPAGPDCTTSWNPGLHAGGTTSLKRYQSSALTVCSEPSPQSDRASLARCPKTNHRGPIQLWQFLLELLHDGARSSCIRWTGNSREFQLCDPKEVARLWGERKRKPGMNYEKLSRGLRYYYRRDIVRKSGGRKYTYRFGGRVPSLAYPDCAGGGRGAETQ
Procedure, shortened: as §1

[6] = target: ETV1 (Homo sapiens, UniProt P50549 1-477)
Procedure, shortened: as §1

[7] = target: T4, ERF (Homo sapiens, UniProt P50548 1-548)
T4 sequence: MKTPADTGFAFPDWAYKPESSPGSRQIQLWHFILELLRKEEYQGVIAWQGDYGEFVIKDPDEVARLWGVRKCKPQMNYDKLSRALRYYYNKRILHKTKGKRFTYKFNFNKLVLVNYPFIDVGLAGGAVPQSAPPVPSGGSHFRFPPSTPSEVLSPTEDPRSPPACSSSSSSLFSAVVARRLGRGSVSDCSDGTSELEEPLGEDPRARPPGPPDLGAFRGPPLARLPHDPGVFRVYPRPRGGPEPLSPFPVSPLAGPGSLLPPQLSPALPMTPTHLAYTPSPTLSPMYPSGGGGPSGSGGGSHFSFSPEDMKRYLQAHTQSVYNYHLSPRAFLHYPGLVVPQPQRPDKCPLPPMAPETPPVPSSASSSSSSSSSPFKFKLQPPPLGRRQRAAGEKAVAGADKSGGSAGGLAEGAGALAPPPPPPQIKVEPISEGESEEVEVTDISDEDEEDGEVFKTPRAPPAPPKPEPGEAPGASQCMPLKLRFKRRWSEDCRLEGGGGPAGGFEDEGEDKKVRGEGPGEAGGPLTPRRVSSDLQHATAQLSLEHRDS
Procedure, shortened: as §1

[8] = target: T5, SPDEF (Homo sapiens, UniProt O95238 1-335)
T5 sequence: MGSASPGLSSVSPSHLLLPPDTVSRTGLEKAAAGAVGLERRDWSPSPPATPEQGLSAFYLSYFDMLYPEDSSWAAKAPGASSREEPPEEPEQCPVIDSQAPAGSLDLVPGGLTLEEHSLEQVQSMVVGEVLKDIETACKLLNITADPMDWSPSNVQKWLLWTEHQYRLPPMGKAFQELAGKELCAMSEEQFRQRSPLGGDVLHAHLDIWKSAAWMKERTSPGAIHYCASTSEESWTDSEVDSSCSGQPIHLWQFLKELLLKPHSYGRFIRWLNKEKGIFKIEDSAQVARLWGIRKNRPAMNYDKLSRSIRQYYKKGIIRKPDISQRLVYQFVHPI
Procedure, shortened: as §1

Chain of ETV5 (P41161 whole entry): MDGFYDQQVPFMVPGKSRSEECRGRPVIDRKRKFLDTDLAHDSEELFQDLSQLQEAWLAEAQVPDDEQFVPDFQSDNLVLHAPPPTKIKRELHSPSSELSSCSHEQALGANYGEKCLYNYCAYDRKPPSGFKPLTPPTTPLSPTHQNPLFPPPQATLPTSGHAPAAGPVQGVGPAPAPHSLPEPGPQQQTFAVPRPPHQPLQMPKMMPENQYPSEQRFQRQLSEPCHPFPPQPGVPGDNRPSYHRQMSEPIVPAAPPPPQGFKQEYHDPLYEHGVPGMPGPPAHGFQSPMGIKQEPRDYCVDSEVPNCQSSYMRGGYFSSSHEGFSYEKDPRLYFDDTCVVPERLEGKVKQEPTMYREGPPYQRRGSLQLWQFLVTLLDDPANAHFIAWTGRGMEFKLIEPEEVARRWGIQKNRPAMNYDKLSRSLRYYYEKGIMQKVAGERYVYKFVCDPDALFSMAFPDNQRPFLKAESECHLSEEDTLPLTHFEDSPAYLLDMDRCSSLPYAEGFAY
Chain of ELF1 (P32519 whole entry): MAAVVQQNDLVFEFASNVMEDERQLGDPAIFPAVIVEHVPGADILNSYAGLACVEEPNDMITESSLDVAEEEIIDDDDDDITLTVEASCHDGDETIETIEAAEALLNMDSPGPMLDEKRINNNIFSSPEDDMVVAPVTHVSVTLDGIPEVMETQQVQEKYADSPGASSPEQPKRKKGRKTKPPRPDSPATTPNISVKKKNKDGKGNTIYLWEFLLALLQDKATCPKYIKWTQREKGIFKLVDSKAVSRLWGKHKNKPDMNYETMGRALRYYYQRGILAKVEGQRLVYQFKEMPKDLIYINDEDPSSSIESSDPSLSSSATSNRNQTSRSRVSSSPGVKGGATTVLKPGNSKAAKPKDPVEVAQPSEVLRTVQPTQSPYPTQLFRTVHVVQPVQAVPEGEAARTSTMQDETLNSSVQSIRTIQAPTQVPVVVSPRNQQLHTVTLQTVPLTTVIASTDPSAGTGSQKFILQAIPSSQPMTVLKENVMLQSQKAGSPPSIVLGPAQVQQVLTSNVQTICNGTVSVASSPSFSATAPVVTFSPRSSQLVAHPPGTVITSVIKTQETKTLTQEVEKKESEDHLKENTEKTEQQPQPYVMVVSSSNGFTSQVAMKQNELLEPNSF
Chain of ETV1 (P50549 whole entry): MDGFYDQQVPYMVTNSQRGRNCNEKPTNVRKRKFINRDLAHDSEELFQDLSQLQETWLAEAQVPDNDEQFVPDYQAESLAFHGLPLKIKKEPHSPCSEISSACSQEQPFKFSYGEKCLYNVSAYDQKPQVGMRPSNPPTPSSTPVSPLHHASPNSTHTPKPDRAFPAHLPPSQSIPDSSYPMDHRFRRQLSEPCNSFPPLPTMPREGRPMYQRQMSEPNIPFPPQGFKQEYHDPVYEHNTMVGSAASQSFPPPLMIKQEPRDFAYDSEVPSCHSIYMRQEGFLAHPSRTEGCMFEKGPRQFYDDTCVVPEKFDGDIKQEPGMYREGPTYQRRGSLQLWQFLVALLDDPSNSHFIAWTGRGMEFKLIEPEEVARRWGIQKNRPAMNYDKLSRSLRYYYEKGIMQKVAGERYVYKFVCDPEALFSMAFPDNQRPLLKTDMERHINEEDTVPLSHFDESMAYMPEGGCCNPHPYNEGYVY

ACGGTA was tested, and the binding signal [1] was 1.03 fold enrichment (6-mer frequency, TF over GST control), the binding signal [2] was 1.01 fold enrichment (6-mer frequency, TF over GST control) and the binding signal [3] was 1.04 fold enrichment (6-mer frequency, TF over GST control). For the same sequence, the binding signal [4] was 1.02 fold enrichment (6-mer frequency, TF over GST control), the binding signal [5] was 1.03 fold enrichment (6-mer frequency, TF over GST control) and the binding signal [6] was 1.01 fold enrichment (6-mer frequency, TF over GST control). For the same sequence, the binding signal [7] was 1.09 fold enrichment (6-mer frequency, TF over GST control) and the binding signal [8] was 1.05 fold enrichment (6-mer frequency, TF over GST control).
